High-throughput results: PubChem, National Center for Advancing Translational Sciences (NCATS)
Sfp PPTase inh = blocks B. subtilis Sfp PPTase activity. Biochemical Sfp PPTase activity, qHTS. 310,000 tested, 3.5% active. Potency, µM, inactives show largest response in the series, negative = inhibition, hits mostly inhibitors. Q9F4F7;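 also: the enzyme is Sfp with the accession as filed and its product quenches rhodamine fluorescence; potency is read from the fitted curve at half-maximal effect; 0% = enzyme reaction without inhibitor and -100% = no enzyme wells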
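Fluorescence-quenching assay: 15 nM Sfp-PPTase preincubated 15 min at room temperature with compound, then 5 uM rhodamine-CoA and 12.5 uM BHQ-2-labelled YbbR peptide added. Fluorescence (ex 525/em 598 nm) read at start and after 30 min; difference gives rate.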
Tau fibril ThT = blocks human tau fibril formation measured by thioflavin T | recombinant tau K18 P301L, heparin-induced fibrillization, ThT fluorescence | AID 1460 | 270,000 tested, 2.1% active | Potency, µM (top dose mostly 57.4 µM), for the others: at the top dose activity, negative = inhibition, most hits filed as inhibitors; also: potency is read from the fitted curve at half-maximal effect; nearly all actives have a fitted effect of over 55% in size
Target sequence (P10636 561-689 P618L limits assumed): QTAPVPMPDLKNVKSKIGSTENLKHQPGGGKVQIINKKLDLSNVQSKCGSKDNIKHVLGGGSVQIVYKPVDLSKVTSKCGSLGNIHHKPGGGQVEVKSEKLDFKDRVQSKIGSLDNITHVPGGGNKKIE
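ThT emission at 510 nm, taken 1 hr after adding 30 uM dye, quantifies aggregates formed when 20 uM heparin acts on human tau K18 P301L for 6 hr at 37 C.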
G9a block = inhibitors of human histone lysine methyltransferase G9a; G9a H3K9 monomethylation, AlphaScreen, 2 h; Potency, µM (titrated, usually from 102 µM), for the others: at the highest dose activity, negative = inhibition, hits mostly inhibitors; 350,000 tested, 8.8% active; also: potency is read from the fitted curve at half-maximal effect; nearly all actives have a fitted effect of over 75% in size
Target sequence (Q96KQ7 913-1193 limits assumed): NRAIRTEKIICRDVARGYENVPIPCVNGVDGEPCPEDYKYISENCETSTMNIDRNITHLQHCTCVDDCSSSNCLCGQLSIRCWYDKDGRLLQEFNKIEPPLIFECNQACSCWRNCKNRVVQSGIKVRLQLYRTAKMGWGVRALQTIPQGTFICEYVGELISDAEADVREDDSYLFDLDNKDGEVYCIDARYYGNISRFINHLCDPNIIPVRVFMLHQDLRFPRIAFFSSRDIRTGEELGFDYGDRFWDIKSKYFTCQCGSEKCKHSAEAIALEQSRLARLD
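Methyltransferase reactions run at room temperature for 2 h (20 nM enzyme, 500 nM biotin-H3K9 peptide, 20 uM SAM) after a 15 min compound preincubation; product detected by AlphaScreen beads and anti-H3K9me1 antibody.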
FBPA coupling cs = inhibits coupling enzyme system, counter-screen for aldolase hits | activity change, negative = inhibition, % at 58.2 µM, hits read low | 290,000 tested, 0.67% active | coupling enzyme system counterscreen, AmpLite Red fluorescence; in the data active = activity change below about -30%
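Counterscreen lacking aldolase: glyceraldehyde-3-phosphate coupling-enzyme reagent preincubated 10 min at RT with compound (at 57.5 uM final), then substrate/coupling system with AmpLite Red added; fluorescence read at 525/598 nm after 20 min RT.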
Tau fibril FP = inhibitors of human tau fibril formation | K18 P301L tau heparin fibrillization, Alexa594 FP, 6 h | 280,000 tested, 0.39% active | AID 1468 | P10636 | Potency, µM (series often up to 57.7 µM), inactives show at the highest dose activity, negative = inhibition, usual class: inhibitors; also: potency is read from the fitted curve at half-maximal effect; nearly all actives have a fitted effect of over 55% in size
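Human tau K18 […] P301L fragment, 15 uM unlabeled plus 0.24 uM Alexa 594-labeled tau (final), with compound and 20 uM heparin in 100 mM sodium acetate pH 7; 6 hr at 37 C, then Alexa 594 FP read.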
Tau fluor counter = counter-screen for tau fibril formation inhibitors | AID 1463 | 280,000 tested, 0.93% active | tau K18 P301L Alexa594 fluorescence, heparin fibrillization | Potency, µM (titrated, usually from 57.7 µM), without a hit: at the top dose activity change, negative = decrease; also: potency is read from the fitted curve at half-maximal effect; nearly all actives have a fitted effect of over 55% in size
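Human tau K18 P301L (15 uM unlabeled, 0.24 uM Alexa 594-labeled) in 100 mM sodium acetate pH 7 with 20 uM heparin, 6 hr at 37 C. ThT 30 uM added, 1 hr ambient; Alexa 594 FP and total fluorescence read at 555/632 nm.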
* hit, by the source's call; ? = inconclusive; . = no result given; [ ] = dose if it differs, or a comment. Most compounds without a hit are left out; they make up all but 11% or so of the library. Unless noted, calls follow the shape of the dose curve; as a rule, active = well fitted curve in the direction sought with a large enough effect; inconclusive = small, poorly fitted or top-dose-only effect, or another doubt; inactive = no such curve, though single readings can be large; an effect the other way counts as inactive or inconclusive. Unless noted, % is scaled to controls: 0 for no effect and ±100 for the full control effect.

SMILES | Sfp PPTase inh | Tau fibril ThT | G9a block | FBPA coupling cs | Tau fibril FP | Tau fluor counter
Cc1cc2[nH]c(=O)c(=O)[nH]c2cc1S(=O)(=O)NCc1ccc(Cl)cc1 | 6% | . | . | 0 | . | .
O=C(Oc1ccc(NC2=C(Cl)C(=O)c3ccccc3C2=O)cc1)c1ccc([N+](=O)[O-])cc1 | -4% | 3.2µM* | 1%[59 µM] | -16 | ? | 2.8µM*[quencher]
CCOC(=O)C1=CN(c2cccc(F)c2)C=C(C(=O)OCC)C1c1cc(OC)c(O)c([N+](=O)[O-])c1 | -30% | 13µM* | ? | 1 | 9% | ?
O=C(O)C1C2CCC(O2)C1C(=O)Nc1ccc(O)cc1 (centres undefined) | ? | 12% | ? | -36* | 6% | -8%
Cc1ccc(NC(=O)C2CCCN(c3ncnc4c3nc3n4CCCCC3)C2)cc1F (centres undefined) | . | -9% | 0%[59 µM] | . | 5% | -18%
Cc1ccc(NCCC#N)cc1C | 19% | 7% | ? | -2 | 5% | 8%
CCOC1(OCC)N=C(N)C2(C#N)C(c3cccc(C)c3)C12C#N (centres undefined) | 10% | -13% | 40µM* | 4 | -1% | 0%
COc1ccc(C)cc1NC(=S)N1CCN(S(C)(=O)=O)CC1 | 0% | 4% | 10%[59 µM] | 1 | -4% | 8%
O=C1CCCC(O)=C1N=Nc1ccc2c(c1)OCO2 | 7% | ? | 19%[59 µM] | 1 | 3% | -15%
c1ccc(OCc2nn3c(Cn4nnc5ccccc54)nnc3s2)cc1 | 13µM* | -10% | 2.8µM* | 3 | 1% | 4%
COC(=O)c1c(NC(=O)c2nc(SCc3ccccc3C)ncc2Cl)sc2c1CCCC2 | . | -11% | 30%[59 µM] | . | 1% | -5%
CCC(Oc1ccccc1)C(=O)N1CCN(Cc2cc(=O)n3nc(-c4cccc(C)c4)sc3n2)CC1 (centres undefined) | . | ? | 0%[59 µM] | . | -1% | 5%
O=C(NNc1ccc(C(F)(F)F)cc1[N+](=O)[O-])c1ccc(NS(=O)(=O)c2ccc(F)cc2)cc1 | 7% | 14µM* | 25µM* | 0 | ? | 11µM*[quencher]
S=C(Nc1cccnc1)NC1CCCC1 | -5% | -5% | 16µM* | -3 | 6% | -7%
Cc1ccc(Nc2cccccc2=O)cc1 | 8% | -13% | -11% | -4 | 5% | 4%
COc1cccc(Nc2nc(-c3sc(C)nc3C)cs2)c1 | -29% | . | . | -5 | . | .
COc1cccc(CC(=O)NN2C(=O)NC3(CCCCC3)C2=O)c1 | . | . | 1%[59 µM] | . | . | .
CC(Sc1nnc(-c2ccncc2)n1C)C(=O)Nc1ccc(N2CCOCC2)cc1 (centres undefined) | . | . | -5%[12.7 µM] | . | . | .
Fc1cccc(Cl)c1CNc1ccc(N2CCCC2)cc1 | ? | 5.6µM* | 1.8µM* | -17 | 11µM* | ?
CCOC(=O)c1c(NC(=O)CSc2nc3ccc(OC)cc3[nH]2)sc2c1CC(C)(C)NC2(C)C | . | . | 50µM* | . | . | .
CCOc1ccc(CC(=N)C2=C(O)CC(C)(C)CC2=O)cc1OCC | 4% | -4% | 13%[59 µM] | 2 | -2% | -3%
COc1cc(C(=S)N2CCOCC2)ccc1OS(=O)(=O)c1ccccc1[N+](=O)[O-] | -20% | -2% | 13µM* | 3 | -2% | -5%
O=C(O)c1ccc(Nc2ccc([N+](=O)[O-])c3nonc23)cc1 | ? | . | . | -1 | . | .
Cc1nn(CC(=O)NC2CC2)c(=O)c2cc3ccccc3n12 | . | -6% | -34%[59 µM] | . | 0% | -5%
O=C(CSc1ccc(-c2ccccn2)nn1)c1ccc([N+](=O)[O-])cc1 | 32µM* | 16µM* | 40µM* | 2 | 2% | -28%
SMILES | Sfp PPTase inh | Tau fibril ThT | G9a block | FBPA coupling cs | Tau fibril FP | Tau fluor counter
C=C(C)CSc1cc(C)c(C#N)c2nc3ccccc3n12 | 32µM* | 5% | 1.4µM* | -14 | 2% | 3%
COc1ccccc1Nc1c2c(nc3ccc(N)cc13)CCCC2 | 1% | . | 40µM* | 4 | 6% | -24%
Cc1cc2c(cc1C)CSC(c1c(O)ccc3ccccc13)SC2 | 23% | ? | ? | 0 | 22µM* | 7.9µM*[quencher]
Cc1ccc(N2CC(C(=O)Nc3ccc(S(=O)(=O)Nc4nccc(C)n4)cc3)CC2=O)cc1 (centres undefined) | 22% | 4% | 1%[12.7 µM] | 4 | 3% | 9%
CC(=O)c1ccc(N2C(=NC(=O)CCc3ccccc3)SC3CS(=O)(=O)CC32)cc1 (centres undefined) | 18% | . | 14% | . | . | .
O=C(NC1CCCCC1)c1ccc2c(c1)N(Cc1ccc(Cl)cc1)C(=O)c1ccccc1S2(=O)=O | . | -8% | -2%[59 µM] | . | -9% | -24%
O=C(CCCN1C(=O)CSc2ncccc21)N1CCN(Cc2ccccc2)CC1 | 6% | -6% | 35µM* | 1 | -5% | -8%
CCc1ccc(NC(=O)CCn2c(=O)c3cccn3c3ccccc32)cc1 | 6% | -17% | 11% | . | 3% | -15%
O=S(=O)(Nc1ccc(Br)cc1)c1cccc(NC(=S)NCCN2CCOCC2)c1 | ? | . | 32µM* | -1 | . | .
Cc1cccc2sc(NC(=O)c3ccc(OCC4CCCO4)cc3)nc12 (centres undefined) | -23% | 12% | -8%[59 µM] | -1 | -4% | 6%
CCCCN(C(=O)c1ccc([N+](=O)[O-])s1)c1c(N)n(CC(C)C)c(=O)[nH]c1=O | . | . | -51% | . | . | .
C/C(=C\C(=O)c1ccc(C)cc1)Nc1cccc(O)c1 | -1% | ? | 50µM* | -4 | 6% | ?
Oc1ccc(NCc2cccs2)cc1 | ? | . | 40µM* | -1 | . | .
Cc1cccc(Nc2c(-c3ccc(N4CCOCC4)cc3)nc3ncccn23)c1 | -14% | ? | 0% | 2 | 18% | ?
CC(C)[C@H](NC(=O)C1CC(=O)N(c2ccc3c(c2)OCO3)C1)C(=O)NC1CCCC1 (some centres undefined) | 3% | . | 56µM* | -7 | . | .
O=[N+]([O-])c1cccc(S(=O)(=O)NCCNS(=O)(=O)c2cccc([N+](=O)[O-])c2)c1 | 10% | . | -1%[12.7 µM] | . | . | .
O=C(CSc1n[nH]c(=O)n1Cc1ccccc1)Nc1ccc(N2CCOCC2)cc1 | . | . | 56µM* | . | . | .
COc1cccc(NC2C=CS(=O)(=O)C2)c1 (centres undefined) | 15% | 4% | -1%[59 µM] | 1 | -10% | -3%
Cn1ccnc1SCC(=O)Nc1ccc(Oc2ccccc2)cc1 | 15% | -9% | 50µM* | 2 | 0% | -10%
